# Laboratory results from PubChem BioAssay (Tox21).
# Unmarked numbers belong to inactive results. Results filed as inconclusive are left out. Where a call stands in place of a potency, no number is given. Active and inactive are the calls of the source. The call rests on the fitted dose curve; in most records, active means well fitted curve in the direction sought with a large enough effect in the repeat runs; inconclusive means weak or mixed curves; inactive means no such curve, though single readings can be large; an effect the other way counts as inactive or inconclusive.
# Legend:
# [1] = qHTS RealTime-Glo MT Cell Viability Assay in HEK293 cells - 16 hour (AID 1224872); further: top concentration of the series differs between compounds; nearly all actives have a fitted effect of over 50% in size
# How it was run: (§1)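 Viability tracked continuously by luminescence as live cells reduce a prosubstrate for NanoLuc; HEK293 cells preincubated 5 h, compound-treated at 37 C, and read at 0, 8, 16, 24, 32 and 40 h.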
# [2] = qHTS RealTime-Glo MT Cell Viability Assay in HepG2 cells - 8 hour (AID 1224873); further: nearly all actives have a fitted effect of over 55% in size
# How it was run: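 HepG2 cells mixed with RealTime-Glo MT reagents (NanoLuc plus cell-permeant prosubstrate) were seeded at 600 cells/well, incubated 5 h at 37 C/5% CO2, then pinned with compounds in DMSO; nonlytic luminescence tracked viability during 40 h treatment.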
# [3] = qHTS RealTime-Glo MT Cell Viability Assay in HEK293 cells - 40 hour (AID 1224874); conditions: RealTime-Glo luminescence; max response: stronger effect = lower value; further: nearly all actives have a fitted effect of over 50% in size; further: potency means the concentration at half of the fitted maximal effect
# How it was run: (§2)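 Nonlytic bioluminescent viability monitoring. HEK293 at 600 cells/well with reagent; 5 h settle; compound transfer by pintool; plates held at 37 C and read at set time points.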
# [4] = A CellTox Green Cytotoxicity Assay to monitor cytotoxicity in HEK293 cells - 24 hour (AID 1224875); further: nearly all actives have a fitted effect of over 45% in size; further: potency means the concentration at half of the fitted maximal effect; on activity change: series mostly up to about 77 µM
# How it was run: (§3)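 Cytotoxicity was tracked continuously in HEK293 cells by a DNA-binding dye excluded from viable cells. Compounds were transferred in DMSO 5 h after seeding; fluorescence was recorded at intervals up to 40 h.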
# [5] = A CellTox Green Cytotoxicity Assay to monitor cytotoxicity in HepG2 cells - 16 hour (AID 1224876); further: nearly all actives have a fitted effect of over 45% in size; further: potency means the concentration at half of the fitted maximal effect
# How it was run: (§4)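 Real-time, homogeneous cytotoxicity readout: dead-cell DNA staining by CellTox Green in HepG2 monolayers, fluorescence measured at timed intervals up to 40 h of continuous compound exposure.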
# [6] = qHTS RealTime-Glo MT Cell Viability Assay in HepG2 cells - 32 hour (AID 1224877); further: nearly all actives have a fitted effect of over 55% in size
# How it was run: (§5)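 Viability was tracked continuously by NanoLuc luminescence from prosubstrate reduced by living HepG2 cells, at successive time points over 40 h of compound exposure. Cells with reagent were preincubated 5 h at 37 °C before compound addition.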
# [7] = A CellTox Green Cytotoxicity Assay to monitor cytotoxicity in HepG2 cells - 24 hour (AID 1224878); further: nearly all actives have a fitted effect of over 45% in size; further: potency means the concentration at half of the fitted maximal effect
# How it was run: as §4
# [8] = A CellTox Green Cytotoxicity Assay to monitor cytotoxicity in HepG2 cells - 40 hour (AID 1224879); further: nearly all actives have a fitted effect of over 40% in size; further: potency means the concentration at half of the fitted maximal effect
# How it was run: as §4
# [9] = qHTS RealTime-Glo MT Cell Viability Assay in HEK293 cells - 0 hour (AID 1224880); further: top concentration of the series differs between compounds; nearly all actives have a fitted effect of over 45% in size
# How it was run: as §2
# [10] = A CellTox Green Cytotoxicity Assay to monitor cytotoxicity in HepG2 cells - 0 hour (AID 1224882); further: nearly all actives have a fitted effect of over 35% in size
# How it was run: as §4
# [11] = A CellTox Green Cytotoxicity Assay to monitor cytotoxicity in HepG2 cells - 32 hour (AID 1224883); further: nearly all actives have a fitted effect of over 50% in size; further: potency means the concentration at half of the fitted maximal effect
# How it was run: as §4
# [12] = qHTS RealTime-Glo MT Cell Viability Assay in HepG2 cells - 16 hour (AID 1224885); further: nearly all actives have a fitted effect of over 50% in size
# How it was run: as §5
# [13] = qHTS RealTime-Glo MT Cell Viability Assay in HEK293 cells - 24 hour (AID 1224886); further: nearly all actives have a fitted effect of over 50% in size; further: potency means the concentration at half of the fitted maximal effect; on activity change, negative = cytotoxicity: top concentration of the series differs between compounds
# How it was run: as §1
# [14] = qHTS RealTime-Glo MT Cell Viability Assay in HEK293 cells - 8 hour (AID 1224887); further: nearly all actives have a fitted effect of over 50% in size; further: potency means the concentration at half of the fitted maximal effect; on activity change, negative = cytotoxicity: top concentration of the series differs between compounds
# How it was run: as §2
# [15] = A CellTox Green Cytotoxicity Assay to monitor cytotoxicity in HEK293 cells - 16 hour (AID 1224888); further: nearly all actives have a fitted effect of over 35% in size; further: potency means the concentration at half of the fitted maximal effect
# How it was run: as §3
# [16] = qHTS RealTime-Glo MT Cell Viability Assay in HepG2 cells - 0 hour (AID 1224889); further: nearly all actives have a fitted effect of over 50% in size
# How it was run: as §5
# [17] = A CellTox Green Cytotoxicity Assay to monitor cytotoxicity in HepG2 cells - 8 hour (AID 1224890); further: nearly all actives have a fitted effect of over 45% in size; further: potency means the concentration at half of the fitted maximal effect
# How it was run: as §4
# [18] = A CellTox Green Cytotoxicity Assay to monitor cytotoxicity in HEK293 cells - 40 hour (AID 1224871); further: nearly all actives have a fitted effect of over 45% in size; further: potency means the concentration at half of the fitted maximal effect
# How it was run: as §3
# [19] = A CellTox Green Cytotoxicity Assay to monitor cytotoxicity in HEK293 cells - 32 hour (AID 1224881); further: nearly all actives have a fitted effect of over 40% in size; further: potency means the concentration at half of the fitted maximal effect
# How it was run: as §3
# [20] = A CellTox Green Cytotoxicity Assay to monitor cytotoxicity in HEK293 cells - 8 hour (AID 1224884); further: nearly all actives have a fitted effect of over 35% in size; further: potency means the concentration at half of the fitted maximal effect
# How it was run: as §3
compound,measurement,setting,value
CN1CCN(c2c(F)cc3c(=O)c(C(=O)O)cn(CCF)c3c2F)CC1,Potency,[1],inactive
same,outcome,[2],inactive
same,max response,[3],10.4%
same,Potency,[4],5.35 µM (active)
same,Potency,[5],inactive
same,Potency,[6],inactive
same,Potency,[7],inactive
same,Potency,[8],inactive
same,outcome,[9],inactive
same,Potency,[10],inactive
same,Potency,[11],inactive
same,outcome,[12],inactive
same,Potency,[13],inactive
same,Potency,[14],inactive
same,Potency,[15],5.35 µM (active)
same,Potency,[16],inactive
same,Potency,[17],inactive
CC[C@H]1CC[C@H](NCc2cc3c(cc2OC)[C@H]2C[C@H]2C(=O)N3C)[C@H](c2ccccc2)N1,Potency,[18],inactive
same,outcome,[2],inactive
same,Potency,[3],21.9 µM (active)
same,Potency,[4],inactive
same,Potency,[5],inactive
same,Potency,[6],inactive
same,outcome,[9],inactive
same,Potency,[19],inactive
same,Potency,[10],inactive
same,outcome,[12],inactive
same,Potency,[13],21.9 µM (active)
same,Potency,[15],inactive
same,Potency,[16],inactive
same,Potency,[17],inactive
CN(C)C(=O)NC1(c2ccccc2)CCN(CCC[C@]2(c3ccc(Cl)c(Cl)c3)CCCN(C(=O)c3ccccc3)C2)CC1,cytotoxicity increase,[18],31% [at 15.8 µM]
same,"viability change, negative = cytotoxic",[2],-6.85% [at 15.8 µM]
same,activity change,[4],"4.75% [at 15.8 µM, stronger effect = higher value]"
same,cytotoxicity increase,[5],15.3% [at 15.8 µM]
same,"activity change, negative = cytotoxic",[6],-9.2% [at 15.8 µM]
same,cytotoxicity,[7],19.6% [at 15.8 µM]
same,"activity change, negative = cytotoxicity",[9],0.507% [at 15.8 µM]
same,cytotoxicity increase,[19],19.1% [at 15.8 µM]
same,cytotoxicity,[10],-1.48% [at 15.8 µM]
same,cytotoxicity increase,[20],-1.4% [at 15.8 µM]
same,"activity change, negative = cytotoxic",[12],-10.4% [at 15.8 µM]
same,"activity change, negative = cytotoxicity",[14],-28.2% [at 15.8 µM]
same,activity change,[15],"-0.407% [at 15.8 µM, stronger effect = higher value]"
same,"activity change, negative = cytotoxicity",[16],-2.18% [at 15.8 µM]
same,cytotoxicity increase,[17],9.35% [at 15.8 µM]
CCCCCCn1c(=O)c2c(ncn2C)n(C)c1=O,Potency,[18],inactive
same,Potency,[1],inactive
same,max response,[3],-1.75%
same,Potency,[4],inactive
same,Potency,[5],inactive
same,Potency,[6],inactive
same,Potency,[7],inactive
same,Potency,[8],inactive
same,outcome,[9],inactive
same,Potency,[19],inactive
same,Potency,[10],inactive
same,Potency,[11],inactive
same,Potency,[20],inactive
same,Potency,[13],inactive
same,Potency,[14],inactive
same,Potency,[15],inactive
same,Potency,[16],inactive
same,Potency,[17],inactive
C=CCCCCCCCCO,Potency,[1],inactive
same,outcome,[2],inactive
same,max response,[3],-15.3%
same,Potency,[5],inactive
same,Potency,[6],inactive
same,outcome,[9],inactive
same,Potency,[10],inactive
same,Potency,[20],inactive
same,outcome,[12],inactive
same,Potency,[13],inactive
same,Potency,[14],inactive
same,Potency,[15],inactive
same,Potency,[16],inactive
same,Potency,[17],inactive
CCCCCCCCCCCCOCCOS(=O)(=O)O,Potency,[18],24.5 µM (active)
same,Potency,[1],inactive
same,outcome,[2],inactive
same,Potency,[5],49 µM (active)
same,Potency,[6],inactive
same,Potency,[7],49 µM (active)
same,Potency,[8],54.9 µM (active)
same,outcome,[9],inactive
same,Potency,[19],24.5 µM (active)
same,Potency,[10],inactive
same,Potency,[11],54.9 µM (active)
same,Potency,[20],19.5 µM (active)
same,outcome,[12],inactive
same,Potency,[13],inactive
same,Potency,[14],inactive
same,Potency,[15],21.9 µM (active)
same,Potency,[16],inactive
same,Potency,[17],54.9 µM (active)
Cc1ccccc1C(=O)Nc1ccc(C(=O)N2CCCC(O)c3cc(Cl)ccc32)c(C)c1 (stereo not given),Potency,[18],inactive
same,outcome,[2],inactive
same,Potency,[4],inactive
same,Potency,[5],inactive
same,Potency,[6],inactive
same,Potency,[7],inactive
same,Potency,[8],inactive
same,outcome,[9],inactive
same,Potency,[19],inactive
same,Potency,[10],inactive
same,Potency,[11],inactive
same,Potency,[20],inactive
same,Potency,[15],inactive
same,Potency,[16],inactive
same,Potency,[17],inactive
O=Cc1ccc(O)c(O)c1O,Potency,[18],inactive
same,Potency,[1],inactive
same,max response,[3],1.24%
same,Potency,[4],inactive
same,Potency,[5],inactive
same,Potency,[6],inactive
same,outcome,[9],inactive
same,Potency,[19],inactive
same,Potency,[10],inactive
same,Potency,[20],inactive
same,outcome,[12],inactive
same,Potency,[13],inactive
same,Potency,[14],inactive
same,Potency,[15],inactive
same,Potency,[16],inactive
same,Potency,[17],inactive
Nc1ccc(Oc2ccc(N)c(N)c2)cc1,Potency,[18],inactive
same,Potency,[4],inactive
same,Potency,[5],inactive
same,Potency,[6],inactive
same,outcome,[9],inactive
same,Potency,[19],inactive
same,Potency,[10],inactive
same,Potency,[20],inactive
same,Potency,[15],inactive
O=C1CCCCCCCCCCC(=O)OCCO1,outcome,[2],inactive
same,max response,[3],-13.7%
same,Potency,[5],inactive
same,Potency,[6],inactive
same,Potency,[7],21.9 µM (active)
same,Potency,[8],24.5 µM (active)
same,outcome,[9],inactive
same,Potency,[19],inactive
same,Potency,[10],inactive
same,Potency,[11],24.5 µM (active)
same,Potency,[20],inactive
same,outcome,[12],inactive
same,Potency,[13],inactive
same,Potency,[15],inactive
same,Potency,[16],inactive
same,Potency,[17],inactive
CCCCCCOc1ccc(N)cc1,Potency,[18],43.6 µM (active)
same,outcome,[2],inactive
same,Potency,[5],inactive
same,Potency,[6],inactive
same,outcome,[9],inactive
same,Potency,[19],inactive
same,Potency,[10],inactive
same,outcome,[12],inactive
same,Potency,[14],19.5 µM (active)
same,Potency,[15],inactive
same,Potency,[16],inactive
same,Potency,[17],inactive
CCN(CCCc1ccccc1)CCCc1ccccc1,Potency,[18],inactive
same,outcome,[2],inactive
same,Potency,[4],inactive
same,Potency,[5],inactive
same,Potency,[6],inactive
same,Potency,[7],inactive
same,outcome,[9],inactive
same,Potency,[19],inactive
same,Potency,[10],inactive
same,Potency,[11],inactive
same,Potency,[20],inactive
same,Potency,[14],inactive
same,Potency,[15],inactive
same,Potency,[16],inactive
same,Potency,[17],inactive
COC(=O)N[C@H](C(=O)N[C@@H](Cc1ccccc1)[C@@H](O)CN(Cc1ccc(-c2ccccn2)cc1)NC(=O)[C@@H](NC(=O)OC)C(C)(C)C)C(C)(C)C,Potency,[18],inactive
same,Potency,[1],inactive
same,max response,[3],-6.22%
same,Potency,[6],inactive
same,outcome,[9],inactive
same,Potency,[19],inactive
same,Potency,[20],inactive
same,outcome,[12],inactive
same,Potency,[13],inactive
same,Potency,[14],inactive
same,Potency,[15],inactive
